# A selection: hits, their analogues and other compounds. The true share with any hit is near 7%.
# IL-1B inflam inh = qHTS for Inhibitors of Inflammasome Signaling: IL-1-beta AlphaLISA Primary Screen; AID 743279, 2014; THP-1 LPS/ATP IL-1B secretion, AlphaLISA, 16 h; hits give low values; actives 4.7% (n = 360,000); activity change, % at 57.5 µM; in the data active = activity change below about -50%; inconclusive = mostly about -30% to -49%; also: % is scaled to controls: 0 for no effect and ±100 for the full control effect
#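 Secreted IL-1B measured by AlphaLISA bead assay after 16 h compound exposure of THP-1 cells; compounds (final up to 57.5 uM) added 1 h before LPS (250 ng/mL) and ATP (1.25 mM) stimulation; lower signal means less secretion.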
# ATXN2 expr inh = Primary qHTS for Inhibitors of ATXN expression. HEK-293 ATXN2-luciferase reporter, luminescence, 24 h. Potency, µM (top dose mostly 57 µM), without a hit: at the top dose activity change, negative = inhibition, actives largely listed as inhibitors. actives 0.72% (n = 360,000); also: potency is read from the fitted curve at half-maximal effect; % is scaled to controls: 0 for no effect and ±100 for the full control effect; nearly all actives have a fitted effect of over 55% in size
#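 qHTS (up to 57 uM final) was run with 24 h compound exposure of reporter cells at 37 °C. Each well was multiplexed: SteadyGlo luminescence measured ATXN2-luciferase expression after a fluorogenic Gly-Phe-AFC viability readout (25 uM final).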
# D3 antag = qHTS of D3 Dopamine Receptor Antagonist: qHTS; max response, negative = inhibition, %; actives 2.5% (n = 360,000); AID 652054, 2013; D3R cells, DiscoveRx beta-arrestin luminescence, antagonist mode; hits give low values; D(3) dopamine receptor (Homo sapiens), P35462; in the data active = max response below about -50%; inconclusive = no clear call, values can overlap the other calls; also: % is scaled to controls: 0 for no effect and ±100 for the full control effect
# Target sequence (P35462 whole entry, looked up): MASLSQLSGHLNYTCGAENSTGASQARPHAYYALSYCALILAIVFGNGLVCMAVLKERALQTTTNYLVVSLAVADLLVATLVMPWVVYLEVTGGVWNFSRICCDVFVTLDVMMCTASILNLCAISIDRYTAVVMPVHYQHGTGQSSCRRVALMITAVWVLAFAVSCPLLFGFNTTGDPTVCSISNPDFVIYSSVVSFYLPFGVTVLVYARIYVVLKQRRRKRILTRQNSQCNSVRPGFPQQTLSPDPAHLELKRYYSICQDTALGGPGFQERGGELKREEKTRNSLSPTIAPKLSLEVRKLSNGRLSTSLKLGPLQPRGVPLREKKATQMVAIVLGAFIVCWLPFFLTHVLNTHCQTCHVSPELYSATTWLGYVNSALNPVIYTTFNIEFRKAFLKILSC
#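 Cells expressing the human receptor were seeded at 1500 cells/well, incubated overnight at 37 degrees C in 5% CO2, then exposed to library compounds with dopamine controls for 90 minutes at 37 degrees C before luminescent detection.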
# a7 integrin act = qHTS for Activators of Integrin-Mediated Alleviation for Muscular Dystrophy. alpha7betagal myoblasts, beta-gal FDG fluorescence, 48 h. Potency, µM (doses to about 38.3 µM), inactives show at the highest dose activation, actives largely listed as activators. actives 0.064% (n = 350,000). AID 624291, 2012;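 also: potency is read from the fitted curve at half-maximal effect; 100% = response of the positive control SU9516; nearly all actives have a fitted effect of over 60% in size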
#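 alpha7betagal+/- myoblasts (passage 13, 250/well) treated 48 h at 37C with compounds at 1:260 dilution of DMSO stock. Lysed, then beta-galactosidase activity read as FDG fluorescence (ex 480/em 540) after 30 min, with pre-read for autofluorescence.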
# DRD3 agonist = qHTS of D3 Dopamine Receptor Agonist: qHTS. AID 652048, 2013. max activation, %. actives 0.58% (n = 410,000). D3R DiscoveRx beta-arrestin cells, luminescence, 90 min. D(3) dopamine receptor (Homo sapiens), P35462; in the data active = max activation above about 30%; also: 0% is about no effect
#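 Agonist mode: compounds and dopamine controls were applied to plated cells for 90 min at 37 degrees C after an overnight attachment at 1500 cells/well. Luminescent read-out followed 30 - 60 minutes at room temperature with DiscoveRx detection reagent.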
# S2 tox = Viability Counterscreen for Primary qHTS for Inhibitors of ATXN expression | S2 cells (HEK-293 line with an ATXN2-luciferase reporter) viability, CellTiter-Fluor protease fluorescence, 24 h | Potency, µM (highest dose often 56.7 µM), hits mostly cytotoxic | actives 0.49% (n = 400,000) | AID 651635, 2014; also: potency is read from the fitted curve at half-maximal effect; nearly all actives have a fitted effect of over 40% in size
# The depositor's hits bear a star; i = inactive; ? = inconclusive; · = no result given; [ ] = remark or other dose. Unless noted, calls follow the shape of the dose curve; as a rule, active = well fitted curve in the direction sought with a large enough effect; inconclusive = small, poorly fitted or top-dose-only effect, or another doubt; inactive = no such curve, though single readings can be large; an effect the other way counts as inactive or inconclusive.
SMILES,IL-1B inflam inh,ATXN2 expr inh,D3 antag,a7 integrin act,DRD3 agonist,S2 tox
Cc1ccc(CNC(=O)c2ccc(NS(=O)(=O)c3cccs3)cc2)cc1,0,1%,5,5%,6,i
COCCn1c(=O)[nH]c2cc(C(=O)NCc3ccccc3)ccc2c1=O,24,0%,7,19%,-5,i
Nc1c(C(=O)NCc2ccc3c(c2)OCO3)nnn1CC(=O)Nc1ccc(Br)cc1,14,·,4,-26%,-3,?
CC1(C(=O)Nc2cnc3ccccc3c2)CCN1CCc1ccccc1 (centres undefined),-27,?,0,·,-2,i
O=C(N/N=C/c1ccccn1)c1cc(-c2ccc(Cl)cc2)nc2ccccc12,-102*,?,-67*,-23%,-26,i
Cc1cc(N/C(=N/S(=O)(=O)c2cc(F)ccc2F)c2ccccc2)n(-c2ccccc2)n1,?,·,1,0%,-1,i
C=CCC[C@@H](Cc1ccc(F)cc1)C(=O)OC[C@@H](Cc1c[nH]c2ccccc12)NC(=O)[C@H](CC=C)CC(=O)N[C@H](CO)Cc1ccccc1,91,?,40,-43%,13,25µM*
CC(=O)N1CCc2cc(S(=O)(=O)NC(Cc3ccccc3)C(=O)Nc3cc(C)cc(C)c3)ccc21 (centres undefined),·,?,·,·,-4,i
O=C(NC1CCSc2ccccc21)c1cccc(Br)c1 (centres undefined),49,33%,-4,-11%,-4,i
CC(C)(C)C(=O)Cn1c(=N)n(Cc2ccccc2)c2ccccc21,-27,-32%,?,-10%,4,i
CCCCCCCCCCCCCC[N+](C)(C)C,·,22µM*,·,·,-22,?
CCN(CC)C(=O)[C@H]1C[C@H](CC(=O)NCC23CC4CC(CC(C4)C2)C3)C(=O)N2CCc3c([nH]c4ccc(Cl)cc34)[C@]12C,-69*,?,0,17%,-21,?
Nc1c(Cl)ncnc1N/N=C/c1ccc2ccccc2n1,-83*,7.9µM*,?,-44%,-8,10µM*
COc1ccc(CNc2ccc3c(c2)ncn3-c2ccccc2OC)cc1,-91*,6%,9,-33%,-15,i
Cc1ccc(-c2csc(NC(=O)C3CC(=O)N(Cc4ccco4)C3)n2)cc1 (centres undefined),-65*,-9%[11.3 µM],9,-3%,3,?
CCOc1cc(NC(=O)C2CCCCC2)c(OCC)cc1NC(=O)c1ccccn1,13,-12%,17,-1%,49*,i
O=C(CSc1nnc(-c2c[nH]c3ccccc23)o1)N1c2ccccc2CCc2ccccc21,-68*,-24%,5,-20%,1,i
Cc1nonc1NC(=O)CSc1nc2ccccc2o1,-2,20%,-8,-1%,0,i
O=c1ccn([C@@H]2O[C@H](CNS(=O)(=O)c3csc(-c4ccno4)c3)[C@@H](O)[C@H]2O)c(=O)[nH]1,12,5%,16,18%,44*,i
Brc1cccc(CNCc2cccs2)c1,-10,9%,-10,33%,-10,i
O=C(COCc1cc(-c2cccs2)on1)N1CCN(c2cccc(Cl)c2)CC1,·,·,·,·,9,·
CCOc1ccccc1Nc1nnc(SCC(=O)N(C)C2CCS(=O)(=O)C2)s1 (centres undefined),-61*,-5%,-8,36%,-12,i
Cc1[nH]n(-c2ccccc2)c(=S)c1C=NCCCN=Cc1c(C)[nH]n(-c2ccccc2)c1=S,-97*,?,-25,-39%,-4,?
Cn1c(=O)c2c(nc(NCc3ccccc3)n2CCCc2ccccc2)n(C)c1=O,-1,-5%,23,19%,6,i
CC(C)C[C@H]1CNC(=S)N1CC1CCN(CCCCc2ccccc2)CC1,?,-3%,-91*,-38%,-45,i
SMILES,IL-1B inflam inh,ATXN2 expr inh,D3 antag,a7 integrin act,DRD3 agonist,S2 tox
COc1ccccc1NS(=O)(=O)c1cccc(C(=O)NC2CCN(Cc3ccccc3)CC2)c1,?,?,-95*,-53%,-24,?
COc1ccc(Nc2nc(OC)nc(OC)n2)cc1,3,·,6,14%,0,i
OCCNCc1cc(Br)ccc1OCc1ccc(Cl)cc1,?,-11%,-12,-40%,-6,i
O=C(Nc1ccc(Nc2ccccc2)cc1)c1ccccc1,-27,·,?,16%,-2,?
CN(C)S(=O)(=O)N1CCC(CO)(Cc2cccc(C(F)(F)F)c2)CC1,-4,-10%,4,7%,4,i
CC(=O)c1sc(-c2ccccc2)cc1N,·,30%,-4,15%,-5,i
CCc1nc2ccccc2c(C(=O)OCC(=O)N(CC(C)C)c2c(N)n(Cc3ccccc3)c(=O)[nH]c2=O)c1C,-28,-6%,-7,-4%,-19,i
Cc1ccc2[nH]c(=O)c(CN(Cc3ccco3)S(=O)(=O)c3c(C)ccc4nsnc34)cc2c1,-58*,?,14,-34%,1,?
CCN(C/C=C/c1ccccc1OC)Cc1ccccc1,4,-26%,-82*,16%,-25,i
C=C(C)c1cccc(C(C)(C)NC(=O)Nc2cccnc2)c1,4,-19%,-1,31%,1,i
Cc1ccc(S(=O)(=O)/N=C(/NC(=S)Nc2cccc(C)c2)c2ccccc2)cc1,8,30%,-23,30%,-13,i
Cc1ccc(C(=O)O)cc1NC(=O)CN1C(=O)C2C3c4ccccc4C(Br)(c4ccccc43)C2C1=O (centres undefined),-11,2%,-7,8%,-1,i
CC1(C(=O)NS(=O)(=O)c2cccc(Cl)c2)CCN1C(=O)CC1CC1 (centres undefined),12,0%,0,·,52*,i
Cc1nn(-c2ccccc2)c(Cl)c1/C=C/C(=O)c1ccccc1,-95*,27%,-22,-38%,1,i
O=C(O)c1cccc(S(=O)(=O)Nc2ccc(S(=O)(=O)N3CCOCC3)cc2)c1,1,-17%,-4,-2%,0,i
COc1ccc(N2C(=O)CC(N3CCN(c4ccccc4F)CC3)C2=O)cc1 (centres undefined),20,-4%,-66*,16%,4,i

# Screening results deposited in PubChem by National Center for Advancing Translational Sciences (NCATS).
